{"source": "PubChem BioAssay (EPA / NIEHS)", "note": "Calls of active or inactive are those of the source. The calls were made as follows: active = hit-call score of the fitted dose curve at least 0.9, where 1 is the maximum; inactive = score below 0.9.", "data": [{"experiment": "APR_HepG2_MitoMembPot_24hr: Apredica 24-hour HepG2 Assay for Mitochondrial Membrane Potential (AID 2282911)", "details": "imaging, actives raise or lower the signal", "experimental": "APR_HepG2_24hr is a cell-based, multiplexed-readout assay that uses HepG2, a human liver cell line, with measurements taken at 24 hours after chemical dosing in a 384-well plate.APR_HepG2_MitoMembPot_24hr is one of 10 assay component(s) measured or calculated from the APR_HepG2_24hr assay. It is designed to make measurements of dye binding, a form of membrane potential reporter, as detected with fluorescence intensity signals by HCS Fluorescent Imaging technology.Data from the assay component APR_HepG2_MitoMembPot_24hr was analyzed into 1 assay endpoint. This assay endpoint, APR_HepG2_MitoMembPot_24hr, was analyzed with bidirectional fitting relative to DMSO as the negative control and baseline of activity. Using a type of membrane potential reporter, gain or loss-of-signal activity can be used to understand changes in the signaling. Furthermore, this assay endpoint can be referred to as a primary readout, because this assay has produced multiple assay endpoints where this one serves a signaling function. To generalize the intended target to other relatable targets, this assay endpoint is annotated to the cell morphology intended target family, where the subfamily is organelle conformation.\nCells were treated with dimethyl sulfoxide (DMSO) as a solvent control at a final concentration of 0.5% v/v or with compounds in DMSO with a resulting final DMSO concentration of 0.5% v/v. Compound treatment was done at concentrations of 0.39, 0.78, 1.56, 3.12, 6.24, 12.5, 25, 50, 100, and 200 uM in duplicate on each plate. Cells were treated with compounds for 1, 24, or 72 hr. Carbonyl […] m-chloro-phenylhydrazone (CCCP) and taxol were used as positive controls for mitochondrial function and cytoskeletal stability, respectively; DMSO served as the negative control for this experiment. Cells were fixed by the direct addition of 50 uL formaldehyde in Hank's Balanced Salt Solution (HBSS) to a final concentration of 3.7%. After incubation in the fixation medium for 30 min at room temperature (293-298 K), cells were rinsed twice with HBSS and treated with cell permeabilization buffer (16 uL of 0.5% Triton X-100) for 10 min at room temperature (293-298 K) before labeling. For mitochondrial membrane potential and mitochondrial measurements, pre-fixed cells were incubated with 50 uL of MitoTracker Red CMXRos (Invitrogen) at a concentration of 250 nM for 30 min before fixation. In the remaining cases, post-fixed cells were labeled by incubation with a multiplexed mixture of primary antibodies in HBSS for 60 min at room temperature (293-298 K) to detect immunoreactivity of c-Jun (1:500), phospho-histone H3 (1:100), phospho-histone H2A.x (1:200), p53 (1:400), alpha-tubulin (1:200) and Hoechst 33342 (2 ug/mL). Cells were labeled for multiplexed imaging on two separate plates: a) Hoechst 33342, MitoTracker Red, phospho-histone H3, and alpha-tubulin, and b) Hoechst 33342, phospho-histone H2A.x, and c-Jun. A final rinse with HBSS (50 uL) was performed before analysis. The primary and secondary antibodies for the proteins were phospho-histone H3 (rabbit anti-phospho-histone H3 and FITC-donkey anti-rabbit IgG), phospho-histone H2A.x (mouse anti-phospho-histone H2A.x and FITC-donkey anti-mouse IgG), c-Jun (rabbit anti-phospho-c-Jun and Cy3-donkey anti-rabbit IgG), p53 (sheep anti-p53 and Cy5-donkey anti-sheep IgG), alpha-tubulin (mouse anti-alpha-tubulin and Cy5-donkey anti-mouse IgG). These antibodies are available as the CellCiphr HepG2 assay kit (Millipore).Digital images of each well were captured using a Cellomics ArrayScan VTI (Thermo Scientific Cellomics) (0.8 NA objective, 0.63x optical coupler, and XF-93 filter set) at 20x magnification. The images were acquired using the autofocus feature of the ArrayScan instrument, which entails the following steps. First, the camera focuses on channel 1 (Hoechst 33342), where nuclei are identified. Second, a Z offset of 1 um is used for capturing mitochondria (MitoTracker Red). […]", "values": [{"smiles": "CC(C)=CCC/C(C)=C/CO", "outcome": "inactive"}, {"smiles": "O=c1n(CC2CO2)c(=O)n(CC2CO2)c(=O)n1CC1CO1", "note": "(stereo not given)", "outcome": "inactive"}, {"smiles": "CC(C)=CCC/C(C)=C\\CO", "outcome": "inactive"}, {"smiles": "COCCOc1cc2cc(C(=O)NC3CCN(C(C)C)CC3)n(CC(=O)Nc3ccc(Cl)cn3)c2cn1", "outcome": "inactive"}, {"smiles": "Cc1c(-c2cccnc2)c2ccccc2n1CCCCC(=O)O", "outcome": "inactive"}, {"smiles": "CC(C)=CCCC(C)=CC=O", "outcome": "inactive"}, {"smiles": "CN(C)c1ccc(N=NS(=O)(=O)O)cc1", "outcome": "inactive"}, {"smiles": "CCCCCCCCO", "outcome": "inactive"}, {"smiles": "CCc1cc(SCc2sc(-c3ccc(C(F)(F)F)cc3)nc2CN2CCN(c3ccc(OC)cc3)CC2)ccc1OCC(=O)O", "outcome": "inactive"}, {"smiles": "COCCOCCOCCOC", "outcome": "inactive"}, {"smiles": "COC(=O)c1ccccc1O", "outcome": "inactive"}, {"smiles": "O=P(OC(CCl)CCl)(OC(CCl)CCl)OC(CCl)CCl", "outcome": "inactive"}, {"smiles": "CCCCCCc1ccc(O)cc1O", "AC50": "46.1 µM (active)"}, {"smiles": "O=C(O)c1cccc(Oc2ccccc2)c1", "outcome": "inactive"}, {"smiles": "CC(=O)OC[C@H]1O[C@@](COC(C)=O)(O[C@H]2O[C@H](COC(C)=O)[C@@H](OC(C)=O)[C@H](OC(C)=O)[C@H]2OC(C)=O)[C@@H](OC(C)=O)[C@@H]1OC(C)=O", "outcome": "inactive"}, {"smiles": "CNS(=O)(=O)c1cc(C(=O)N2CCC(CCN3C4CCC3CC(n3c(C)nc5ccccc53)C4)(c3cccc(F)c3)CC2)c(Cl)cc1F", "note": "(stereo not given)", "outcome": "inactive"}, {"smiles": "CC[C@H]1CC[C@H](NCc2cc3c(cc2OC)[C@H]2C[C@H]2C(=O)N3C)[C@H](c2ccccc2)N1", "outcome": "inactive"}, {"smiles": "Nc1ccc(Nc2ccccc2)cc1", "AC50": "54 µM (active)"}, {"smiles": "CCOc1cccc(-n2cc(C(=O)N3CCN(c4cc(C(=O)O)c5ccccc5c4)CC3)nc2-c2ccc(C)cc2)c1", "outcome": "inactive"}, {"smiles": "CC(C)CCCCCCCOC(=O)CCCCC(=O)OCCCCCCCC(C)C", "outcome": "inactive"}, {"smiles": "CC(C)=CCCC(C)CCO", "note": "(stereo not given)", "outcome": "inactive"}, {"smiles": "CC(C)CCO", "outcome": "inactive"}, {"smiles": "COc1ccc(-n2nc(C(F)F)cc2-c2ccc(S(C)=O)cc2)cc1", "note": "(stereo not given)", "AC50": "5.03 µM (active)"}, {"smiles": "CC/C(=C\\C(=N/O)C(N)=O)C(C)[N+](=O)[O-]", "note": "(stereo not given)", "outcome": "inactive"}, {"smiles": "CC(C)CC(C)(O)C#CC(C)(O)CC(C)C", "note": "(stereo not given)", "outcome": "inactive"}, {"smiles": "CCCCCCCCCCCCCCCO", "outcome": "inactive"}, {"smiles": "CC1(C)C(=O)N(Br)C(=O)N1Br", "outcome": "inactive"}, {"smiles": "NC(=O)NO", "outcome": "inactive"}, {"smiles": "O=C(O)c1cccc(N(Cc2cccnc2)c2ccc(OC(F)F)c(OC(F)F)c2)c1", "AC50": "0.0349 µM (active)"}, {"smiles": "Cc1ccc(C)c(O)c1", "outcome": "inactive"}, {"smiles": "CCOCCOCCOCCO", "outcome": "inactive"}, {"smiles": "O=C(NS(=O)(=O)/C=C/c1ccccc1)c1ccc(F)cc1Cl", "outcome": "inactive"}, {"smiles": "CNCc1ccc(NC(=O)c2c[nH]c3c2C(=O)CCC3)cc1", "outcome": "inactive"}, {"smiles": "CC[C@H]1OC(=O)[C@H](C)[C@@H](O[C@H]2C[C@@](C)(OC)[C@@H](O)[C@H](C)O2)[C@H](C)[C@@H](O[C@@H]2O[C@H](C)C[C@H](N(C)C)[C@H]2O)[C@](C)(O)C[C@@H](C)C(=O)[C@H](C)[C@@H](O)[C@]1(C)O", "outcome": "inactive"}, {"smiles": "CC(C)(O)c1coc(S(=O)(=O)NC(=O)Nc2c3c(cc4c2CCC4)CCC3)c1", "outcome": "inactive"}, {"smiles": "CC(=O)OCCC(C)C", "outcome": "inactive"}, {"smiles": "CCOC(=O)c1ccc(C2CCC(NC[C@H](O)COc3ccc(O)c(NS(C)(=O)=O)c3)CC2)cc1", "note": "(stereo not given in full)", "AC50": "86.9 µM (active)"}, {"smiles": "CC[C@H](C)C(=O)O[C@H]1C[C@@H](C)C=C2C=C[C@H](C)[C@H](CC[C@@H]3C[C@@H](O)CC(=O)O3)[C@H]21", "AC50": "48.8 µM (active)"}, {"smiles": "CCCC(=O)OCC", "outcome": "inactive"}, {"smiles": "COC(=O)CC(=O)OC", "outcome": "inactive"}]}]}
